Measurements as given in paper PMC5540273 (PLoS ONE, 2017).

Legend:
Conditions in all cases: concentration: 1 μM, replicates: in singlicate; n = 1
[1] = test system: EPHA7
[2] = test system: EPHA8
[3] = test system: EPHB1
[4] = test system: EPHB2
[5] = test system: EPHB3
[6] = test system: EPHB4
[7] = test system: EPHB6
[8] = test system: ERBB2
[9] = test system: ERBB3
[10] = test system: ERBB4
[11] = test system: T1, ERK1
T1 construct: gene MAPK3

[12] = test system: T2, ERK2
T2 construct: gene MAPK1

[13] = test system: T3, ERK3
T3 construct: gene MAPK6

[14] = test system: T4, ERK4
T4 construct: gene MAPK4

[15] = test system: T5, ERK5
T5 construct: gene MAPK7

[16] = test system: T6, ERK8
T6 construct: gene MAPK15

[17] = test system: ERN1
[18] = test system: T7, FAK
T7 construct: gene PTK2

[19] = test system: FER
[20] = test system: FES
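Also: KINOMEscan kinase panel screen.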

| Structure (SMILES) | %Inh [1] [%] | %Inh [2] [%] | %Inh [3] [%] | %Inh [4] [%] | %Inh [5] [%] | %Inh [6] [%] | %Inh [7] [%] | %Inh [8] [%] | %Inh [9] [%] | %Inh [10] [%] | %Inh [11] [%] | %Inh [12] [%] | %Inh [13] [%] | %Inh [14] [%] | %Inh [15] [%] | %Inh [16] [%] | %Inh [17] [%] | %Inh [18] [%] | %Inh [19] [%] | %Inh [20] [%] |
| --- | --- | --- | --- | --- | --- | --- | --- | --- | --- | --- | --- | --- | --- | --- | --- | --- | --- | --- | --- | --- |
| Cc1ccc(C)c(NC(=O)Nc2ccc(C)c(-c3ccc(C(=O)Nc4ccncc4)cc3)c2)c1 [GSK1398473] | 3 | 46 | 23 | 32 | 12 | 14 | 0 | 0 | 0 | 44 | 0 | 16 | 9 | 28 | 0 | 0 | 0 | 0 | 13 | 0 |
| CSc1ccc(NC2=C(c3ccc(Cl)cc3)C(=O)NC2=O)cc1 [SB-317658] | 0 | 5 | 0 | 6 | 21 | 11 | 0 | 0 | 0 | 0 | 9 | 29 | 11 | 0 | 0 | 13 | 47 | 7 | 0 | 29 |
| O=C(Nc1c(F)cccc1F)c1cc(C(=O)c2ccccc2F)c[nH]1 [GSK1326180] | 0 | 0 | 4 | 0 | 6 | 0 | 0 | 35 | 20 | 0 | 8 | 3 | 9 | 0 | 0 | 0 | 0 | 0 | 0 | 0 |
| COc1cc(Nc2nccc(N3CCC(NS(=O)(=O)c4ccc(NC(C)=O)cc4)CC3)n2)cc(OC)c1OC [GSK1379825] | 0 | 11 | 6 | 30 | 55 | 38 | 96.8 | 18 | 38 | 20 | 0 | 0 | 83 | 0 | 0 | 29 | 0 | 0 | 6 | 48 |
| COc1ccc(C)c(Nc2ccnc(Nc3ccc(-c4cnc[nH]4)cc3)n2)c1.Cl [GW784041] | 6 | 26 | 14 | 21 | 17 | 60 | 69 | 0 | 89 | 0 | 0 | 9 | 16 | 0 | 0 | 4 | 0 | 0 | 2 | 2 |
| COc1ccc(C2=C(Nc3cccc(O)c3)C(=O)NC2=O)cc1 [SB-390766] | 4 | 11 | 9 | 87 | 5 | 0 | 10 | 11 | 0 | 12 | 0 | 0 | 6 | 22 | 100 | 15 | 20 | 98.1 | 0 | 0 |
| Cc1ccc(NC(=O)c2cccc(N3CCCCC3)c2)cc1-c1ccc(C(=O)NCC2CC2)cc1 [GSK1917008] | 24 | 41 | 30 | 0 | 27 | 31 | 21 | 0 | 0 | 2 | 2 | 0 | 100 | 23 | 0 | 51 | 17 | 15 | 16 | 21 |
| CCNc1nccc(-c2c(-c3ccc(F)cc3)ncn2C2CCN(C)CC2)n1 | 0 | 0 | 0 | 0 | 0 | 0 | 9 | 0 | 9 | 0 | 0 | 0 | 0 | 0 | 0 | 4 | 100 | 0 | 0 | 0 |
| Cc1nn2c(=O)cc(N3CCO[C@H](C)C3)nc2n1Cc1cccc(Cl)c1Cl [GSK2373693] | 0 | 2 | 3 | 66 | 0 | 5 | 3 | 0 | 0 | 0 | 0 | 0 | 0 | 19 | 0 | 26 | 0 | 0 | 8 | 0 |
